# “And” between values parts separate entries of the source, which are not always exact repeats. Equal values may be shown once. This is part of a sample that, as a whole, favours compounds with a hit. Of some 83,000 tested, about 20% had one in any assay.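 Treatment: one concentration, 48 hours, 96-well format. Scoring: percent growth, with anything below 10 considered active.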 The source made the active and inactive calls.
# Tests used:
# Test in all cases: NCI-60 one-dose screen, 48 h (100 = growth as untreated, 0 = no growth, -100 = all killed)
# Settings in all cases: 10 µM unless noted
# [1] = tested on: DU-145 prostate
# [2] = tested on: K-562 leukemia
# [3] = tested on: MALME-3M melanoma
# [4] = tested on: MDA-MB-231 breast
# [5] = tested on: RXF 393 renal
# [6] = tested on: SF-268 CNS
# [7] = tested on: SF-295 CNS
# [8] = tested on: SF-539 CNS
# [9] = tested on: UACC-257 melanoma
# [10] = tested on: M14 melanoma
# [11] = tested on: HCT-15 colon
# [12] = tested on: HT29 colon
# [13] = tested on: SNB-19 CNS
# [14] = tested on: U251 CNS
# [15] = tested on: PC-3 prostate
# [16] = tested on: SK-MEL-5 melanoma
# [17] = tested on: UACC-62 melanoma
# [18] = tested on: LOX IMVI melanoma
# [19] = tested on: SK-MEL-28 melanoma
# [20] = tested on: SNB-75 CNS
Compound,growth [1],growth [2],growth [3],growth [4],growth [5],growth [6],growth [7],growth [8],growth [9],growth [10],growth [11],growth [12],growth [13],growth [14],growth [15],growth [16],growth [17],growth [18],growth [19],growth [20]
C#C[C@]1(O)CC[C@H]2[C@@H]3CC=C4c5sc(Nc6cccc(F)c6)nc5CC[C@]4(C)[C@H]3CC[C@@]21C,31.3% (inactive),0.936% (active),38.3% (inactive),30.6% (inactive),-50.8% (active),37.1% (inactive),-51.9% (active),-10.8% (active),44% (inactive),11% (inactive),-28.6% (active),-23.3% (active),35.8% (inactive),10% (inactive),19.2% (inactive),42.6% (inactive),5.77% (active),-57.6% (active),13.8% (inactive),
COC(=O)CNC(=O)c1cccc(-c2cc(=O)c3c(OC)c(OC)c(OC)cc3o2)c1,108% (inactive),125% (inactive),95.2% (inactive),101% (inactive),99.4% (inactive),101% (inactive),101% (inactive),103% (inactive),103% (inactive),103% (inactive),96% (inactive),110% (inactive),92.6% (inactive),106% (inactive),95.6% (inactive),98.6% (inactive),90.2% (inactive),97.5% (inactive),106% (inactive),
Cc1ccc(NC(=O)Nc2nc3ccc([N+](=O)[O-])cc3s2)cc1,17.9% (inactive),10.7% (inactive),-19.2% (active),2.83% (active),-12.1% (active),10.8% (inactive),0.916% (active),14% (inactive),-12.5% (active),7.25% (active),7.79% (active),11.7% (inactive),11.3% (inactive),4.96% (active),-1.61% (active),-55% (active),9.49% (active),11.6% (inactive),14.8% (inactive),
CN1CCN(CCNc2nc(-c3cccc(NS(=O)(=O)c4cccc5c(N(C)C)cccc45)c3)cs2)CC1,81.8% (inactive),10.6% (inactive),44% (inactive),64.8% (inactive),61.6% (inactive),82.7% (inactive),42.6% (inactive),68.1% (inactive),53.9% (inactive),62.9% (inactive),18.5% (inactive),71.6% (inactive),75.5% (inactive),,,12.2% (inactive),65.7% (inactive),38.1% (inactive),40.2% (inactive),73.8% (inactive)
Cc1ccc(C(=O)CSc2nnc(-c3ccc(-c4ccc(Cl)cc4)nc3C)o2)cc1,115% (inactive),101% (inactive),96.1% (inactive),92.6% (inactive),119% (inactive),105% (inactive),92.5% (inactive),97.6% (inactive),118% (inactive),98.2% (inactive),102% (inactive),104% (inactive),99.3% (inactive),,,95% (inactive),84.8% (inactive),95.3% (inactive),99.9% (inactive),90.7% (inactive)
C=C(C=O)[C@@H]1CC[C@]2(C(=O)O)CC[C@]3(C)C(CC[C@@H]4[C@@](C)(CCC#N)[C@H](C(=C)C=O)CC[C@]43C)[C@@H]12 (some centres not stated),43.2% (inactive),4.17% (active),5.28% (active),43.8% (inactive),44% (inactive),64.9% (inactive),62.7% (inactive),13.4% (inactive),12.4% (inactive),13.2% (inactive),4.88% (active),0.538% (active),62.7% (inactive),5.39% (active),30.3% (inactive),26.3% (inactive),30.9% (inactive),-81.7% (active),-5.57% (active),
O=C1/C(=C/C=C/c2ccco2)SC(=S)N1Cc1ccccc1,93.8% (inactive),71.2% (inactive),87.2% (inactive),92.7% (inactive),95.3% (inactive),89.7% (inactive),97% (inactive),101% (inactive),91.6% (inactive),92.1% (inactive),65% (inactive),110% (inactive),89.2% (inactive),92.3% (inactive),101% (inactive),98.8% (inactive),82.1% (inactive),96.4% (inactive),101% (inactive),
Cc1ccccc1Nc1nc(SC(C)C)nc(-c2ccccc2)c1C#N,76.6% (inactive),46.3% (inactive),66.3% (inactive),67.9% (inactive),28.1% (inactive),57% (inactive),23.8% (inactive),28.1% (inactive),107% (inactive),77.2% (inactive),58.2% (inactive),53.2% (inactive),19.9% (inactive),33.8% (inactive),80.8% (inactive),85.2% (inactive),92.3% (inactive),10.5% (inactive),87.3% (inactive),
CC(=O)Nc1cc(N2CCOCC2)c2nc(NC(=O)c3[nH]c(C)c(Cl)c3Cl)sc2c1,58.1% (inactive),81.4% (inactive),54.7% (inactive),62.2% (inactive),19.2% (inactive),93.9% (inactive),50.8% (inactive),48.7% (inactive),84.8% (inactive),72.1% (inactive),66.9% (inactive),65.1% (inactive),83.9% (inactive),57.8% (inactive),64.3% (inactive),77.6% (inactive),94.8% (inactive),57% (inactive),67.5% (inactive),
COc1ccc(/C=N/N=C(/c2ccccc2)c2ccc3nc(-c4ccc(Cl)cc4)[nH]c3c2)cc1,86.5% (inactive),47.9% (inactive),90.6% (inactive),95% (inactive),83.3% (inactive),88.7% (inactive),81.3% (inactive),87.7% (inactive),101% (inactive),75.3% (inactive),59.7% (inactive),65.7% (inactive),84.2% (inactive),79.4% (inactive),54.7% (inactive),81% (inactive),91.9% (inactive),77.6% (inactive),88.4% (inactive),
CCN(CC)CCOc1ccc(C(=C(c2ccccc2)C2CCCC2)c2ccc(OCCN(CC)CC)cc2)cc1,38.3% (inactive),8.22% (active),-0.396% (active),24.7% (inactive),-33.4% (active),25.5% (inactive),60.6% (inactive),9.14% (active),14.3% (inactive),30.8% (inactive),-70.2% (active),-5.44% (active),14.6% (inactive),20.5% (inactive),14.6% (inactive),-82.4% (active),-74.7% (active),-56.6% (active),29% (inactive),
Cc1c(C(=O)/C=C/c2ccc(Cl)cc2)nnn1-c1ccc2oc(=O)ccc2c1,104% (inactive),83.4% (inactive),98.8% (inactive),94% (inactive),86.5% (inactive),102% (inactive),88.9% (inactive),99.5% (inactive),99.9% (inactive),95.6% (inactive),87.3% (inactive),101% (inactive),96.3% (inactive),96.7% (inactive),92% (inactive),97.7% (inactive),83.6% (inactive),80.7% (inactive),106% (inactive),
CCc1cc(O)ccc1Nc1cc(-c2ccc(-n3cccn3)cc2)[nH]n1,71.5% (inactive),18.9% (inactive),110% (inactive),92.9% (inactive),108% (inactive),66% (inactive),36.5% (inactive),79.4% (inactive),70% (inactive),47.4% (inactive),33.6% (inactive),77.4% (inactive),69% (inactive),82.5% (inactive),60.9% (inactive),49.2% (inactive),43.2% (inactive),26.1% (inactive),80.8% (inactive),
COc1cc(C(=O)c2cc(C(C)=O)c3ccc(C)cn23)cc(OC)c1OC,66.9% (inactive),19.2% (inactive),43.9% (inactive),55.2% (inactive),58.6% (inactive),61.3% (inactive),7.71% (active),34.7% (inactive),76.7% (inactive),16.1% (inactive),18.9% (inactive),15.6% (inactive),40% (inactive),34% (inactive),55.6% (inactive),36.7% (inactive),17.2% (inactive),34.5% (inactive),58.1% (inactive),
C/C=C/CC(C)C(O)[C@H](NC(=O)[C@@H]1CCCN1C(=O)[C@](C)(CC)NC(=O)CCCCCCCCC)C(=O)N[C@@](C)(CC)C(=O)N[C@@H](CCC(N)=O)C(=O)N[C@H](CCC(N)=O)C(=O)NC(C)(C)C(=O)NC(C)(C)C(=O)N[C@@H](CCC(N)=O)C(=O)N[C@H](CC(C)C)C(=O)N[C@H](CO)CC(C)C (some centres not stated),-21.7% (active) and -48.7% (active),14.5% (inactive) and 10.4% (inactive),29.9% (inactive) and -95.9% (active),63.4% (inactive) and -96% (active),0.95% (active) and -63% (active),20.8% (inactive) and -63.8% (active),11.3% (inactive) and -81.6% (active),39.5% (inactive) and -100% (active),21.1% (inactive) and -71.1% (active),54.7% (inactive) and -71.4% (active),76.9% (inactive) and -9.08% (active),89.8% (inactive) and -25% (active),65.8% (inactive) and -98.1% (active),61.2% (inactive) and -77.9% (active),69.8% (inactive) and -63.6% (active),7.02% (active) and -81.2% (active),73.8% (inactive) and -86.4% (active),40.1% (inactive) and -86.6% (active),-42.7% (active) and -100% (active),
Oc1ccc(-c2nc3ccc(/C(=N\N=C\c4ccc(Cl)cc4)c4ccccc4)cc3[nH]2)cc1,88.3% (inactive),70.8% (inactive),101% (inactive),91.1% (inactive),93.5% (inactive),90.9% (inactive),82.6% (inactive),87% (inactive),92% (inactive),63.5% (inactive),71.1% (inactive),75.4% (inactive),91.7% (inactive),86.6% (inactive),52.9% (inactive),84.1% (inactive),84.1% (inactive),57.4% (inactive),91% (inactive),

# Source: PubChem BioAssay (NCI)
